# From PubChem BioAssay AID652054 (National Center for Advancing Translational Sciences (NCATS), 2013)
# Out of some 360,000 compounds screened, about 9,100 (2.5%) were called active. Inconclusive results (about 4%) are left out. For the sample, actives were picked, then their nearest neighbours and some compounds at random. Unmarked numbers belong to inactive results. Rule as the data show it: active = max response below about -50%; inconclusive = no clear call, values can overlap the other calls; inactive = above that.
# Molecular target: D(3) dopamine receptor (Homo sapiens) (UniProt P35462)
# Sequence (P35462 whole entry, looked up): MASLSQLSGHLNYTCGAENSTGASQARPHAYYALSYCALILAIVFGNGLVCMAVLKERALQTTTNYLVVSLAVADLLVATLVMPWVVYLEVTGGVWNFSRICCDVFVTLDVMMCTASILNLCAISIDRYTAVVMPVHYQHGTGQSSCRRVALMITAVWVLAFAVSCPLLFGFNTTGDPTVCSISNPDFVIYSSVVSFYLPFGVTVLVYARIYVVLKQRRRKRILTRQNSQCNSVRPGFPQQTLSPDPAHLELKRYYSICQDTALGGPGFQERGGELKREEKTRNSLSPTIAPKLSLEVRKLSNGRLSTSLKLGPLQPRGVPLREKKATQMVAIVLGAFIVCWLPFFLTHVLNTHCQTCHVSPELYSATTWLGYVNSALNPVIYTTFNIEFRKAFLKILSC
# Assay: qHTS of D3 Dopamine Receptor Antagonist: qHTS
# Settings: D3R cells, DiscoveRx beta-arrestin luminescence, antagonist mode; hits give low values
# Method in brief: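 Cells expressing the human receptor were seeded at 1500 cells/well, incubated overnight at 37 degrees C in 5% CO2, then exposed to library compounds with dopamine controls for 90 minutes at 37 degrees C before luminescent detection.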
# % is scaled to controls: 0 for no effect and ±100 for the full control effect.
row,SMILES,"max response, negative = inhibition"
1,O=C(c1cc2ccccc2o1)N1CCN(Cc2ccccc2)CC1,-77.4% (active)
2,COc1ccc(C(CNC(=O)c2cc(S(=O)(=O)Nc3cccc(C)c3)ccc2C)N2CCCC2)cc1 (stereo unspecified),-25.7%
3,CNC(=O)C1CN(C(=O)c2cccc(S(=O)(=O)N3CCc4ccccc43)c2)c2ccccc2O1 (stereo unspecified),-27.2%
4,C[C@@H]1CN([C@@H](C)CO)C(=O)CCCn2nncc2CO[C@H]1CN(C)C(=O)Nc1ccc(C(F)(F)F)cc1,-16.1%
5,CC(=O)OCC(C)n1c(=O)c2ccccc2n1C(C)=O (stereo unspecified),0.665%
6,COCCNc1nc(Nc2ccccc2Cl)c2sc(-c3ccccc3)cc2n1,14.1%
7,CCc1nnc(NC(=O)c2cc(S(=O)(=O)N3CCCCC3)ccc2C)s1,-2.53%
8,COc1ccccc1NC(=O)C(CC(=O)O)Cc1cc(C)cc(C)c1 (stereo unspecified),-7.58%
9,CC(=O)Nc1ccc(OCC(O)CN2CCN(c3ccccc3Cl)CC2)cc1 (stereo unspecified),-66.4% (active)
10,Cc1cc(C)nc(S/C=C/C(=O)c2ccccc2)n1,-62.5% (active)
11,Cc1ccc(S(=O)(=O)N2CCN(S(=O)(=O)N3CCOCC3)CC2)cc1,-75.3% (active)
12,O=[N+]([O-])c1cc(Cl)cc(/C=N/NC(=S)Nc2cc(S(=O)(=O)N3CCOCC3)ccc2Cl)c1O,-50.3% (active)
13,COc1cccc(-c2nc3nc(C)cc(C)n3c2NC2CCCCC2)c1,-19.4%
14,O=C(O)c1ccc(/C=C2\SC(=S)N(NC(=O)c3ccc(Br)cc3)C2=O)cc1,-21.3%
15,COc1ccc(N)cc1NC(=O)CN1CCOCC1,60.4%
16,CCC(=O)c1ccc(OCC(O)CN2CC(C)OC(C)C2)cc1 (stereo unspecified),-54.2% (active)
17,CC1=C(C(=O)N(C(C)C)C(C)C)CC(CC(=O)NCCCCc2ccccc2)C(=O)N1CCC1=CCCCC1 (stereo unspecified),-16.1%
18,O=C(NCc1cccs1)c1ccc(Br)o1,11.4%
19,COc1ccc(C(=O)NC(=O)CSc2nnc(-c3ccco3)n2-c2ccccc2)cc1,-3.83%
20,CCN1CCN(c2nc(Nc3cccc(F)c3)nc(N)c2[N+](=O)[O-])CC1,-76.5% (active)
21,C[C@H]1NS(=O)(=O)c2cc(Cl)ccc2O[C@@H]1c1ccccc1,-18.7%
22,Cc1cccc(C(=O)NC(=S)N(C)C2CCCCC2)c1,-4.93%
23,Cc1cc(C)n(-c2nnc(N3CCN(c4ccccc4)CC3)nn2)n1,-8.33%

row,SMILES,"max response, negative = inhibition"
1,CCc1nc2c(OCc3ccc(C(F)(F)F)cc3)cccn2c1N(C)C(=O)CC(C)C,3.13%
2,O=C1CCC(C(=O)OCC(=O)Nc2ccc(OC(F)F)cc2)=NN1,12.8%
3,CC1(C(=O)NCc2ccccc2)CN(S(C)(=O)=O)CC(=O)N1CC(F)(F)F (stereo unspecified),17.5%
4,CCCCn1nnnc1C(c1cc2ccccc2o1)N(C)Cc1ccc(Cl)c(Cl)c1 (stereo unspecified),16.5%
5,CC(O)(c1cccc(F)c1)c1nc(-c2ccc3c(c2)OCO3)cs1 (stereo unspecified),-22.4%
6,COc1cc(CNCCN(C)C)ccc1OCc1c(F)cccc1Cl,-51.3% (active)
7,CCOC(=O)N1CCN(C(c2ccnc3ccccc23)c2nnnn2-c2c(C)cccc2C)CC1 (stereo unspecified),-7.2%
8,Nc1ccc2[nH]c(=S)sc2c1,-18.8%
9,N/C(=N\OC(=O)Nc1ccccc1)c1ccno1,-63.2% (active)
10,Cc1cc([N+](=O)[O-])c(NC2CCCCC2)c([N+](=O)[O-])c1,-7.91%
11,Cc1ccc(N2CCN(S(=O)(=O)c3ccc(F)cc3)CC2)c(C)c1,-54.7% (active)
12,O=C(c1cccc(Cl)c1)N1CCN(Cc2ccccc2)CC1,7.13%
13,COc1cccc(-c2cc(NC(C)=O)c3ncc(-c4cccc(C(C)=O)c4)n3c2)c1,4.06%
14,Nc1ncnc2c1ncn2[C@@H]1O[C@H](C(=O)N2CCCN(Cc3ccccc3F)CC2)[C@@H](O)[C@H]1O,15%
15,CCCCc1ccc(S(=O)(=O)NC(=O)C2(C)CCN2C(=O)c2c(C)noc2C)cc1 (stereo unspecified),0%
16,O=C1CCC(=O)N1CCC(=O)N(C(=O)NC1CCCCC1)C1CCCCC1,14.6%
17,N=c1c2c3c(sc2ncn1CCCN1CCOCC1)CCCCC3,8.56%
18,COc1ccc(C(CNC(=O)c2cc3c(s2)CCCC3)N2CCOCC2)cc1 (stereo unspecified),-51.3% (active)
19,COC(=O)[C@@]12C[C@@H](CC(=O)NCc3cccc(C(F)(F)F)c3)C(=O)N(Cc3ccco3)C1=CCC(C)(C)C2,-1.5%
20,N#Cc1ccc(CN2CCN(CC(=O)Nc3ccccc3C(=O)NC3CC3)CC2)cc1,1.04%
21,O=C(CSc1ncn[nH]1)Nc1ccc(Br)cc1Br,-17.2%
22,CC1CCCCN1S(=O)(=O)c1ccc(S(=O)(=O)N(CC(=O)Nc2ccccc2)Cc2cccs2)cc1 (stereo unspecified),28.7%
23,c1ccc(-n2nnnc2NC2CCCCCC2)cc1,-9.29%

row,SMILES,"max response, negative = inhibition"
1,CCc1nc2c(OCc3ccc(Cl)cc3Cl)cccn2c1N(C)C(=O)C(C)C,-27.6%
2,O=S1(=O)CC(N2CCN(c3ccccn3)CC2)CN1Cc1ccc(F)cc1 (stereo unspecified),7.7%
3,Cc1ccc(CNS(=O)(=O)CCNC(=O)c2ccccc2)cc1,18.2%
4,COc1ccc(-c2cc(NC=O)c3ncc(-c4ccccc4)n3c2)cc1OC,-15.4%
5,O=C(NCc1ccccc1)C(c1ccc(F)cc1)N1CCN(C(=O)C2CCCO2)CC1 (stereo unspecified),29.8%
6,Cc1ccc(N2C(=O)CC(NCc3ccc4c(c3)OCO4)C2=O)cc1Cl (stereo unspecified),-53.6% (active)
7,CC1(C(=O)Nc2ccccc2Br)CCN1C(=O)CC1CC1 (stereo unspecified),27.1%
8,CC(C)(C)C1CCC(=O)N2CCC[C@]2(c2ccccc2)C1 (stereo partly specified),0%
9,O=C(C[n+]1cc(-c2ccc(Cl)c(Cl)c2)n2c1CCC2)c1cccs1,-18.5%
10,CCCNC(=O)c1cc(C2CCCCN2S(=O)(=O)c2ccc(C#N)cc2)on1 (stereo unspecified),15.7%
11,CCN(CC)c1ccc(/C=N/NC(=O)c2cnccn2)c(O)c1,-57.7% (active)
12,CC(OC(=O)c1ccc(NC(=O)CC#N)cc1)C(=O)Nc1ccc(S(=O)(=O)N2CCCC2)cc1 (stereo unspecified),2.56%
13,COCCNc1ncnc2c1ncn2[C@H]1CN(Cc2ccc(OC)cc2)C[C@@H](CO)O1,6.87%
14,CCN(CC)CCCNC(=O)c1cc(-c2cccc(Cl)c2)on1,-19.8%
15,COc1ccc([C@H]2C[C@@H](n3cc(COC(=O)c4ccccc4)nn3)[C@H](O)CN2C(=O)c2cccs2)cc1,-28.2%
16,CCOC(=O)C(=Cc1ccccc1)C(=O)c1ccccc1,-59.2% (active)
17,O=C(CSc1c2c(nc3ccc(Cl)cc13)CCCC2)NCc1ccco1,-79.5% (active)
18,Cc1ccc(NC(=O)Cn2sc3ccccc3c2=O)cc1,-0.282%
19,COc1ccccc1CNC(=O)CCCN1C(=O)NC2(CCCC2)C1=O,-13.5%
20,Cc1ccccc1OS(=O)(=O)c1cccc([N+](=O)[O-])c1,-14.2%
21,COC(=O)c1cc(NC(=O)Cc2ccccc2[N+](=O)[O-])ccc1Cl,-7.17%
22,CC(C)CCNc1nc(N2CCCC2)c2c(c1C#N)CCN(C)C2,-65.7% (active)
23,O=S(=O)(c1ccc(Cl)cc1)c1nc(-c2ccccc2F)oc1NCCN1CCOCC1,-10.5%

row,SMILES,"max response, negative = inhibition"
1,Cc1ccc(NC(=S)N(CCN(C)C)Cc2cccs2)cc1C,-25.3%
2,CCOC1=C2CN(S(=O)(=O)c3ccc(C)cc3)[C@H](c3cccs3)C[C@H]2[C@H]2C(=O)N(c3ccccc3)C(=O)[C@H]2C1,-26.5%
3,O=C(N/N=C/c1cc(Cl)cc([N+](=O)[O-])c1O)C(O)(c1ccccc1)c1ccccc1,-89.3% (active)
4,OC[C@@H]1CN(Cc2ccc(Cl)cc2)C[C@H](n2cnc3c(NCc4ccncc4)ncnc32)O1,17.2%
5,COC(=O)[C@]12CCCCC=C1N(Cc1ccco1)C(=O)[C@H](CC(=O)NCC1CCCCC1)C2,-0.188%
6,O=C(NCc1cccnc1)c1cc(C2CCCN(C(=O)C3CCCCC3)C2)on1 (stereo unspecified),6.18%
7,CCCc1ccc(S(=O)(=O)N2CCN(C(=O)c3cc(C)on3)CC2)cc1,15.8%
8,CCC(C)CN1C(=O)CN(S(C)(=O)=O)CC1(C)C(=O)Nc1ccc2c(c1)OCCO2 (stereo unspecified),15.4%
9,Cc1ccc(-n2c(O)c(C=Nc3ccc(S(=O)(=O)Nc4ncccn4)cc3)c3ccccc3c2=O)cc1C,1.71%
10,O=C(Nc1ccc(F)cc1F)N1CCCN(CCOc2ccccc2)CC1,-70.2% (active)
11,CCOC(=O)C1CCN(C(=O)c2ccccc2N(C)S(=O)(=O)c2ccccc2)CC1,-4.73%
12,CCOc1ccc(S(=O)(=O)NCCC(=O)NCC2CCCO2)cc1 (stereo unspecified),20.2%
13,C[C@@H]1CN([C@H](C)CO)S(=O)(=O)c2ccc(C#CC3CCCCC3)cc2O[C@H]1CN(C)C(=O)Cc1ccncc1,-18.9%
14,CC1(C(=O)NS(=O)(=O)c2ccc3ccccc3c2)CCN1C(=O)C1(c2ccc(Cl)cc2)CCC1 (stereo unspecified),-21.3%
15,CCN1CCN(c2ccc([N+](=O)[O-])cc2C(=O)c2ccc(Cl)cc2)CC1,-55.6% (active)
16,O=C(NCc1ccc(F)cc1)c1cc(C2CCCCN2C(=O)c2ccccn2)on1 (stereo unspecified),-10.1%
17,CCCC(=O)N1CCC1(C)C(=O)NS(=O)(=O)c1ccc(Cl)cc1 (stereo unspecified),3.58%
18,COc1ccc(-c2cc(NC(C)=O)c3ncc(-c4cc(OC)c(OC)c(OC)c4)n3c2)cn1,30.1%
19,O=S(=O)(Nc1ccccc1Cl)c1cccc2nsnc12,-8.87%
20,CC(C)CCNC(=O)c1[nH]c(C(F)(F)F)nc1-c1ccccc1,0%
21,CC1(C(=O)Nc2cccnc2)Cc2c(-c3ccccc3)ccnc2O1 (stereo unspecified),25.1%
22,COc1ccc([C@H]2CC(=O)C=C(/C=C/c3ccc(Cl)cc3)C2)cc1,-56.6% (active)
